Test systems include MELK; MERTK; MET; MKK7; MKNK1; MKNK2; MLK2; MLK3; MRCKA; MST1R.
Conditions in all cases: concentration: 1 μM, replicates: in singlicate; n = 1
Another test deals with T1, MEK1.
T1 construct: gene MAP2K1

In a further test the test system is T2, MEK2.
T2 construct: gene MAP2K2

The next test deals with T3, MEK3.
T3 construct: gene MAP2K3

The next test has as its system T4, MEK4.
T4 construct: gene MAP2K4

A further test relates to T5, MEK5.
T5 construct: gene MAP2K5

A further test concerns T6, MEK6.
T6 construct: gene MAP2K6

In another test the test system is T7, MINK.
T7 construct: gene MINK1

Another test relates to T8, MLCK.
T8 construct: gene MYLK3

The subject of a further test is T9, MLK1.
T9 construct: gene MAP3K9

The test system of another test is T10, MRCKB.
T10 construct: gene CDC42BPB
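Also: KINOMEscan kinase panel screen.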

With `COc1cc2ncn(-c3cc(OCc4sccc4Cl)c(C(N)=O)s3)c2cc1OC` [GSK448459], the “%Inh” value with MEK1 is given as 0%; in the test with MEK2, 0%; with MEK3 it was 0%; in the test with MEK4, 15%; in the test with MEK5 it was 99.8%; in the test on MEK6 it was 0%. Also, the “%Inh” value is given as 0% in the test with MELK; 23% in the test on MERTK; 8% with MET; 50% in the test on MINK; 0% in the test on MKK7; 0% with MKNK1. In addition, the “%Inh” value turned out to be 0% in the test with MKNK2; 10% in the test on MLCK; 0% with MLK1; 0% in the test on MLK2; 0% with MLK3; 4% in the test with MRCKA. Further, the entries for the “%Inh” value in the test with MRCKB and with MST1R were 0% and 38%, respectively.

Take `Cc1c(Cn2c(C)nn3c(=O)cc(N4CCOC(C)C4)nc23)cccc1C(F)(F)F` (stereo not shown) [GSK2344444]: the “%Inh” value worked out at 0% in the test with MEK1; 0% in the test on MEK2; 0% in the test with MEK3; 17% in the test with MEK4; 49% with MEK5; 0% in the test on MEK6. The “%Inh” value worked out at 0% with MELK; 10% with MERTK; 0% in the test on MET; 0% with MINK; 0% in the test with MKK7; 0% in the test with MKNK1. For the same compound, the “%Inh” value is listed as 7% with MKNK2; 2% with MLCK; 0% with MLK1; 0% in the test with MLK2; 13% in the test on MLK3; 0% in the test with MRCKA. Also, the “%Inh” value in the test on MRCKB came out at 0%; in the test with MST1R, 28%.

Take `COc1ccc(Nc2nccc(N3CCC(NC(=O)Nc4cc(C)ccc4C)C3)n2)cc1` (stereo not shown) [GSK1379741]: the “%Inh” value is 0% in the test on MEK1; 0% with MEK2; 0% with MEK3; 14% in the test with MEK4; 44% in the test on MEK5; 0% in the test with MEK6. The “%Inh” value in the test on MELK is recorded as 0%; with MERTK, 24%; in the test with MET, 0%; with MINK, 0%; in the test on MKK7, 28%; with MKNK1, 0%. In addition, the “%Inh” value in the test with MKNK2 was found to be 5%; in the test with MLCK, 11%; in the test on MLK1, 0%; with MLK2 it was 0%; in the test with MLK3, 0%; with MRCKA, 24%. For the same compound, the entries for the “%Inh” value in the test on MRCKB and with MST1R were 0% and 55%, respectively.

Turning to `Cc1cn2c(=O)cc(N3CCOCC3)nc2n1Cc1cccc(Cl)c1Cl` [GSK2334006], the “%Inh” value is given as 11% in the test with MEK1; 0% with MEK2; 0% with MEK3; 17% with MEK4; 54% with MEK5; 0% in the test on MEK6. The “%Inh” value is recorded as 17% in the test with MELK; 5% in the test with MERTK; 0% with MET; 0% with MINK; 29% with MKK7; 2% in the test with MKNK1. The “%Inh” value worked out at 10% with MKNK2; 0% in the test with MLCK; 0% in the test with MLK1; 2% in the test with MLK2; 38% with MLK3; 6% in the test on MRCKA. The entries for the “%Inh” value in the test with MRCKB and with MST1R were 8% and 28%, respectively.

`N#Cc1ccc(-c2cc(-c3c[nH]nc3-c3ccccn3)ccn2)cc1` [GW693028]: the “%Inh” value in the test on MEK1 was found to be 0%; in the test on MEK2, 0%; in the test with MEK3 it was 0%; in the test with MEK4, 1%; in the test on MEK5, 13%; with MEK6, 0%. For the same compound, the “%Inh” value is 0% in the test on MELK; 15% in the test with MERTK; 0% with MET; 76% in the test with MINK; 0% in the test with MKK7; 7% with MKNK1. Further, the “%Inh” value is 14% in the test on MKNK2; 0% in the test with MLCK; 0% in the test on MLK1; 6% in the test on MLK2; 0% with MLK3; 0% in the test with MRCKA. Further, the “%Inh” value with MRCKB was found to be 0%; in the test on MST1R it was 26%.

For `NS(=O)(=O)c1cccc(-c2ccc3nccc(-c4cccc(S(N)(=O)=O)c4)c3c2)c1` [GW867253], the “%Inh” value with MEK1 was determined as 23%; with MEK2, 30%; in the test with MEK3, 38%; in the test on MEK4, 15%; with MEK5 it was 41%; with MEK6, 7%. For the same compound, the “%Inh” value with MELK is on record as 0%; in the test with MERTK it was 14%; in the test on MET it was 0%; in the test on MINK, 27%; with MKK7, 0%; in the test on MKNK1, 0%. The “%Inh” value is 0% in the test on MKNK2; 0% in the test on MLCK; 0% in the test with MLK1; 41% with MLK2; 0% in the test on MLK3; 3% with MRCKA. Further, the “%Inh” value in the test on MRCKB is reported as 7%; in the test with MST1R, 0%.

`O=C1NC(=O)C(N2CCc3ccccc32)=C1c1cccc(Cl)c1` [SB-408010]: the “%Inh” value in the test on MEK1, with MEK2, with MEK3, in the test with MEK4, in the test with MEK5 and in the test with MEK6 was 0% throughout. For the same compound, the “%Inh” value in the test with MELK was found to be 0%; in the test on MERTK it was 0%; in the test on MET it was 0%; in the test with MINK, 0%; with MKK7, 0%; with MKNK1, 18%. Moreover, the “%Inh” value is reported as 46% in the test with MKNK2; 0% with MLCK; 0% in the test with MLK1; 0% in the test on MLK2; 0% in the test on MLK3; 0% in the test on MRCKA. The figures for the “%Inh” value with MRCKB and in the test with MST1R were 15% and 5%, respectively.

With `CNc1ncnc2[nH]ncc12` [SKF-18355], the “%Inh” value stood at 13% in the test with MEK1; 40% with MEK2; 31% with MEK3; 18% with MEK4; 55% in the test on MEK5; 10% in the test on MEK6. For the same compound, the “%Inh” value is 0% with MELK; 0% in the test on MERTK; 0% in the test on MET; 18% with MINK; 0% in the test on MKK7; 0% with MKNK1. The “%Inh” value was 0% in the test on MKNK2; 1% with MLCK; 1% in the test on MLK1; 0% with MLK2; 2% in the test on MLK3; 0% in the test with MRCKA. For the same compound, the “%Inh” value with MRCKB and in the test on MST1R was 0% throughout.

Consider `O=c1cc(N2CCOCC2)nc2n(Cc3cccc4ccccc34)ccn12` [GSK2333389], for which the “%Inh” value in the test on MEK1 came to 0%; with MEK2, 0%; in the test on MEK3, 0%; in the test with MEK4 it was 3%; in the test with MEK5 it was 18%; in the test with MEK6 it was 0%. For the same compound, the “%Inh” value with MELK was 0%; with MERTK it was 23%; in the test on MET, 0%; with MINK it was 0%; with MKK7, 0%; with MKNK1 it was 0%. Besides, the “%Inh” value in the test with MKNK2 is 3%; in the test on MLCK it was 0%; in the test with MLK1, 0%; in the test on MLK2, 2%; in the test with MLK3 it was 0%; with MRCKA, 0%. The “%Inh” value in the test with MRCKB turned out to be 0%; with MST1R it was 12%.

Take `COc1ccc(Nc2ncc(C#N)c(Nc3ccccc3C(N)=O)n2)cc1N1CCN(C)CC1.Cl` [GSK1558669]: the “%Inh” value was 85% with MEK1; 92.6% in the test on MEK2; 89% in the test with MEK3; 92.5% in the test on MEK4; 100% in the test with MEK5; 79% in the test with MEK6. For the same compound, the “%Inh” value in the test with MELK is 100%; in the test on MERTK it was 100%; in the test with MET, 92%; in the test on MINK, 98.7%; in the test with MKK7, 0%; in the test with MKNK1, 30%. The “%Inh” value is 98.2% with MKNK2; 99.7% in the test with MLCK; 98.7% in the test on MLK1; 100% in the test with MLK2; 100% in the test on MLK3; 44% with MRCKA. Also, the “%Inh” value in the test on MRCKB turned out to be 87%; with MST1R, 86%.

`Cc1nnc(-c2ccc3ncc(-c4ccc(S(C)=O)cc4)n3c2)o1` (stereo not shown): the “%Inh” value in the test on MEK1 stood at 9%; in the test with MEK2 it was 9%; with MEK3, 6%; in the test on MEK4 it was 24%; in the test on MEK5, 42%; in the test on MEK6, 0%. Besides, the “%Inh” value with MELK is listed as 4%; in the test on MERTK, 0%; in the test on MET, 15%; with MINK, 0%; in the test on MKK7 it was 18%; in the test with MKNK1, 0%. The “%Inh” value worked out at 35% with MKNK2; 0% in the test with MLCK; 0% with MLK1; 0% in the test with MLK2; 0% in the test on MLK3; 9% in the test on MRCKA. Moreover, the “%Inh” value in the test with MRCKB and in the test with MST1R was 0% in each case.

Source of the values: article PMC5540273 (PLoS ONE, 2017).
